Screens: PubChem BioAssay, National Center for Advancing Translational Sciences (NCATS)
Pf growth 96h: Primary qHTS for delayed death inhibitors of the malarial parasite plastid, 96 hour incubation; 320,000 tested, 6.9% active; P. falciparum luciferase reporter growth, 96 h; Potency, µM (titrated, usually from 28.7 µM), for inactives: at the highest dose activity change, negative = inhibition, usual class: inhibitors; AID 504834, 2011; also: potency is read from the fitted curve at half-maximal effect; % is scaled to controls: 0 for no effect and ±100 for the full control effect
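Compounds incubated with erythrocytes infected by luciferase-expressing P. falciparum (2% hematocrit, 0.05% parasitemia final) for 96 hours, 37 C in 5% CO2. Growth inhibition scored as decreased luciferase luminescence.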
HCMV antiviral: qHTS Assay for inhibitors of the human cytomegalovirus (HCMV). HFF cells, HCMV-luciferase reporter, 72 h; stronger effect = lower value. activity change, negative = inhibition, % at 57.5 µM. 410,000 tested, 4.5% active; in the data active = activity change below about -60%; inconclusive = no clear call, values can overlap the other calls; inactive = above about -39%; also: % is scaled to controls: 0 for no effect and ±100 for the full control effect
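Cell-based, HFFs, 1000 cells/well, 16 h 37C; cpds in DMSO + HCMV-luc, MOI 1 PFU/cell; 72 h 37C; OneGlo luminescence after 5 min RT; norm. to buffer vs Salinomycin 10uM.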
Pf growth 48h: Primary qHTS for delayed death inhibitors of the malarial parasite plastid, 48 hour incubation | P. falciparum luciferase growth in erythrocytes, 48 h | Potency, µM (doses to about 28.7 µM), without a hit: at the top dose activity change, negative = inhibition, most hits filed as inhibitors | 310,000 tested, 5.9% active; also: potency is read from the fitted curve at half-maximal effect; % is scaled to controls: 0 for no effect and ±100 for the full control effect
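Luciferase-expressing P. falciparum in infected erythrocytes (2% hematocrit, 0.1% parasitemia final) in RPMI 1640/0.5% Albumax were exposed to compound for 48 hours at 37 C, 5% CO2; growth read as luminescence.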
CHX counter: Cycloheximide Counterscreen for Small Molecule Inhibitors of Shiga Toxin | cell reporter, cycloheximide protein synthesis inhibition counterscreen | max response, % | 300,000 tested, 12% active | AID 2314, 2010; in the data active = max response mostly above about 13%, no sharp cut-off; inactive = mostly below about 14%; also: read at 38.3 µM for the half of the compounds with a filed dose; 0% is about no effect
Shiga toxin inh: A qHTS for Small Molecule Inhibitors of Shiga Toxin; 290,000 tested, 9.2% active; AID 2315, 2010; inhibition, % at 38.7 µM; Vero cells, Shiga toxin protein synthesis inhibition reporter; in the data active = inhibition mostly above about 28%, no sharp cut-off; inactive = mostly below about 43%; also: 0% is about no effect
Active calls of the source: *; i = inactive; ? = inconclusive; nt = no result shown; [ ] = dose if it differs, or a comment. Rows were chosen to be rich in hits. Some 20% of all compounds tested hit in one or more screens of this group. Unless noted, calls follow the shape of the dose curve; as a rule, active = well fitted inhibition curve with a large enough effect; inconclusive = small, poorly fitted or top-dose-only effect, or another doubt; inactive = no such curve, though single readings can be large or run the other way.

SMILES	Pf growth 96h	HCMV antiviral	Pf growth 48h	CHX counter	Shiga toxin inh
O=C(O)CCCN1C(=O)/C(=C\c2ccco2)SC1=S	2.9µM*	?	-9%	-5	-12
CC(C)C(=O)Nc1ccc(C(=O)NNC(=O)CCc2ccccc2)cc1	27%	127	6%	-2	-6
O=C(O)Cn1cc(/C=N/Nc2ccc([N+](=O)[O-])cn2)c2ccccc21	30%	117	18%	28*	35*
C=CCNC(=S)N/N=C/c1ccc(N(CC)Cc2ccccc2)cc1	0%	-12	6.6µM*	13*	-3
N[C@@H](Cc1ccc(F)cc1)C(=O)O	nt	-14	nt	nt	nt
CCOc1ccc(-c2nnn(CC(=O)N3CCCC(C)C3)n2)cc1 (stereo unspecified)	11%	-70*	-7%	6	26
COC(=O)c1ccccc1NC(=O)Cn1cc2c(n1)CCC(C)C2 (stereo unspecified)	-28%	-5	0%	-4	-9
C=CCn1c(SCC#N)nc2ccccc2c1=O	-2%[5.75 µM]	-9	-22%	8	19
Cc1ccc2cccc(N)c2n1	0.93µM*	38	-15%	16	16
O=C(N/N=C/c1ccoc1)c1ccc([N+](=O)[O-])cc1	53%	-14	16%	13	10
COc1ccc(N2CC(O)(c3ccc(F)cc3)[N+]3=C2CCCC3)cc1 (stereo unspecified)	-42%	-81*	?	-2	4
COc1cccc(OC)c1C(=O)Nc1ccc(N2CCCC2)cc1	?	-20	10%	-2	nt
CCOc1ccc(Br)cc1CNCCN1CCOCC1	12µM*	8	-25%	-3	3
CC(=O)Nc1ccccc1N(C)S(=O)(=O)c1ccc(C)cc1	152%	-40	-8%	-3	-4
O=C(CCN1CCOCC1)NNC(=O)Nc1cccc(C(F)(F)F)c1	10µM*	nt	5%	0	-10
COc1cc(/C=N/n2nnnc2N)cc(Cl)c1OC	nt	3	nt	nt	nt
O=C(N/N=C/c1sc(N2CCOCC2)nc1-c1ccccc1)c1ccc(O)cc1	?	49	?	14	12
CC(=O)CSc1nc2ccccc2o1	-23%	52	130%	27*	57*
CC(NC(=O)c1ccccc1NC(=O)CN1CCN(c2ccccc2O)CC1)c1ccccc1 (stereo unspecified)	13µM*	-15	5.9µM*	nt	nt
CCn1cc(C(=O)N2CCN(c3ccc(C)cc3)C(C)C2)c(=O)c2cc(S(=O)(=O)N3CCCC3)ccc21 (stereo unspecified)	nt	-9	nt	nt	nt
COc1cccc(CNC(=O)N2CCN(S(=O)(=O)c3ccc(Cl)cc3)CC2)c1	-63%	-61*	-16%	-3	-7
CCC(C(=O)NCCCN(CC)CC)n1ncn2c(cc3occc32)c1=O (stereo unspecified)	nt	-32	nt	nt	nt
COc1ccccc1CCC(=O)Nc1ccc2c(c1)CN(Cc1ccc(CO)o1)CC2	?	42	13µM*	3	5
CC(=O)NCCC1CCCCN1C(=O)c1cc(COc2cc(C)ccc2C)on1 (stereo unspecified)	28%	27	25%	45*	101*
CCOc1ccc(-c2n[nH]c(=S)o2)cc1	45%	-19	72%	20*	19
SMILES	Pf growth 96h	HCMV antiviral	Pf growth 48h	CHX counter	Shiga toxin inh
CC(=O)c1sc(Nc2ccc(Oc3ccccc3)cc2)nc1C	nt	-20	nt	nt	nt
O=C(Nc1ccc(N2CCCC2)c(Cl)c1)c1ccccc1[N+](=O)[O-]	?	38	15%	27*	15
Cc1ccccc1-n1c(C)nnc1SC(C)C(=O)NCC1CCCO1 (stereo unspecified)	-2%	-1	-23%	nt	nt
Cc1ccccc1NC(=O)C1CCN(S(=O)(=O)c2cccs2)CC1	38%[5.75 µM]	-32	-37%[5.75 µM]	-2	21
COc1ccc(C(CNC(=O)c2cccc(S(=O)(=O)NCc3ccccc3)c2)N(C)C)cc1 (stereo unspecified)	0%	-23	?	-3	-5
COc1ccc(OC)c(NC(=O)CSc2ccc(-c3sc(C)nc3C)nn2)c1	nt	7	nt	nt	nt
O=C(CCCn1cncn1)N1CCCC(N2CCN(c3ccccc3F)CC2)C1 (stereo unspecified)	-100%	3	0%	7	-10
CSc1ccc(-c2nnn(CC(=O)Nc3sc4c(c3C#N)CCC(C(C)(C)C)C4)n2)cc1 (stereo unspecified)	nt	-2	nt	nt	nt
COc1ccc(NC(=O)C2CCCCC2)cc1S(=O)(=O)N1CCOCC1	nt	11	nt	nt	nt
